Measurements as given in PubChem BioAssay (NCATS).
“And” between values parts separate entries of the source, which are not always exact repeats. Equal entries are not always repeated. Results filed as inconclusive are left out. The source made the active and inactive calls. Unless noted, calls come from the whole dose curve; as a rule, active = well fitted curve in either direction with a large enough effect (not every such curve was filed as active); inconclusive = small, poorly fitted or top-dose-only effect, or another doubt; inactive = flat fitted curve, though single readings scatter.

Assays:
[1] = AP1 Signaling Pathway (AID 357); settings: ME-180 AP-1-bla reporter, EGF-induced, beta-lactamase ratio, 5 h; at 17.2 µM (top of the series);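 note: ME-180 reporter cells stimulated with EGF at its EC50 level; % is set by controls: 0 for no effect and ±100 for the full control effect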
Method in brief: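 A ratiometric CCF4 readout (405 nm excitation; 460 and 530 nm emission) quantified AP-1-driven beta-lactamase in ME-180 cells after 5 h with compound and EC50 EGF; AC50 values were derived for activators and inhibitors.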

[2] = Stat Signaling Pathway (AID 446); settings: ME-180 (cervical carcinoma) SIE beta-lactamase reporter, IL-6 stimulated, 5 h;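 note: ME-180 cervical cancer cells given 40 pM IL-6 alongside compound; SIE-controlled beta-lactamase reporter measured as 460/530 nm FRET emission ratio; % is set by controls: 0 for no effect and ±100 for the full control effect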
Method in brief: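 IL-6/STAT signaling read in ME-180 cells via an SIE beta-lactamase reporter. Stimulus was 40 pM IL-6 (its AC50) for 5 hrs, so both activation and inhibition register.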

[3] = target: Glucocorticoid receptor (Homo sapiens) (UniProt P04150); experiment: GR-GFP Redistribution (AID 450;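 active = compounds whose dose series gives a full or clear partial fitted curve of increased nuclear translocation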; note: potency is the fitted concentration of half-maximal effect); settings: U2OS GR-GFP nuclear translocation, laser cytometry, 2 h
[4] = target: Glucocorticoid receptor (Homo sapiens) (UniProt P04150); experiment: GR-EFC Redistribution (AID 451; calls by dose curve; note: potency is the fitted concentration of half-maximal effect); settings: CHO-K1 GR-EFC translocation, beta-gal luminescence, 2 h
Method in brief: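 Translocation of GR-ED fusion to nuclear EA restores b-gal, read by luminescence after 1 h room-temperature detection. Engineered CHO-K1 biosensor cells, 1,000/well, exposed 2 h at 37 C to titrations up to 46 uM final.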

[5] = target: Mitogen-activated protein kinase 10 (Mus musculus) (UniProt Q61831); experiment: JNK3 AlphaScreen Assay (AID 530); settings: JNK3 lysate, c-Jun phosphorylation; series mostly up to 25.6 µM;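 note: kinase came from lysate of stimulated human HepG2 cells; signal reports phosphorylation of biotinylated GST-cJun 1-79 at Ser73 with 10 µM ATP; % is set by controls: 0 for no effect and ±100 for the full control effect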
Method in brief: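 Room-temperature AlphaScreen kinase assay; pre-activated HepG2 lysate as JNK3 source, biotin-GST-cJun(1-79) substrate, 10 uM ATP, compound 15 min preincubation.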

[6] = Cell Viability - BJ (AID 421; calls by dose curve;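 note: potency is the fitted concentration of half-maximal effect; cells exposed to compound for 40 hours at 37 °C before readout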); settings: BJ fibroblast viability, qHTS
Method in brief: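 Quantitative HTS: ATP depletion in BJ cells after 40 hr compound exposure in complete culture medium, detected with CellTiter-Glo; AC50 from standard Hill fits.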

[7] = Cell Viability - Jurkat (AID 426;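 active = dose-dependent loss of cell ATP signal giving a full or clear fitted curve, ranked by lower potency value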; note: potency is the fitted concentration of half-maximal effect); settings: qHTS
Method in brief: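 Seed 5000 Jurkat E6-1 cells/well; add compound; incubate 40 hr at 37 °C; add CellTiter-Glo; wait 20 min at room temperature; read luminescence. Fit concentration-response with Hill equation for AC50.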

[8] = Cell Viability - Hek293 (AID 427;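 active = compounds whose dose-response curve shows a full or clear partial loss of cell viability, called from curve shape rather than a numeric limit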;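 note: potency is the fitted concentration of half-maximal effect; cells exposed to compound for 40 hours at 37 °C before reading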); settings: qHTS
Method in brief: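 AC50 values derive from Hill-modelled concentration-response of ATP-based luminescence, normalized between DMSO-only and 100 uM tamoxifen controls. Cells were exposed in complete culture medium for 40 hr at 37 °C before detection.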

[9] = Cell Viability - HepG2 (AID 433; calls by dose curve;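 note: potency is the fitted concentration of half-maximal effect; potency for ATP loss meaning cytotoxicity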); settings: qHTS
Method in brief: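 In this qHTS format, a 40 h, 37 °C compound incubation of HepG2 cells in complete medium precedes a 20 min CellTiter-Glo step at room temperature. Tamoxifen and doxorubicin serve as positive controls; Hill-equation fits yield AC50.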

[10] = Cell Viability - MRC5 (AID 434; calls by dose curve;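 note: potency is the fitted concentration of half-maximal effect; potency reflects cytotoxicity seen as loss of intracellular ATP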); settings: MRC5 lung fibroblast viability, qHTS
Method in brief: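 qHTS cytotoxicity in human lung fibroblast MRC5 cells; 40 hr treatment, 37 °C; cellular ATP by luciferase luminescence; DMSO = 0%, 100 uM tamoxifen = 100% inhibition; Hill-fit AC50.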

[11] = Cell Viability - SK-N-SH (AID 435; calls by dose curve;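 note: potency is the fitted concentration of half-maximal effect; compound exposure lasted 40 h at 37 °C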); settings: SK-N-SH neuroblastoma cell viability qHTS
Method in brief: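 Human neuroblastoma line, 40 h exposure at 37 °C, ATP quantified via luciferase luminescence; DMSO and 100 uM tamoxifen define 0 and 100% inhibition for AC50 fitting.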

[12] = Cell Viability - N2a (AID 540; active = well fitted curve in the direction sought with a large enough effect; an effect the other way counts as inactive or inconclusive; note: nearly all actives have a fitted effect of over 45% in size; note: potency is the fitted concentration of half-maximal effect;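 for activity change, negative = cytotoxicity: plate controls were DMSO alone for no effect and tamoxifen control for full effect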); settings: N2a mouse neuroblastoma cell viability; activity change, negative = cytotoxicity: at 92.2 µM (top of the series)
Method in brief: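 First, 1500 N2a cells per well incubate 5 hr at 37 °C; next, compounds are added and incubated 40 hr at 37 °C; finally CellTiter-Glo is added and luminescence read after 20 min, with AC50 derived by Hill modeling.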

[13] = Cell Viability - NIH 3T3 (AID 541; active = well fitted curve in the direction sought with a large enough effect; an effect the other way counts as inactive or inconclusive; note: nearly all actives have a fitted effect of over 25% in size; note: potency is the fitted concentration of half-maximal effect;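 for activity change, negative = cytotoxicity: plate controls were DMSO alone for no effect and tamoxifen positive control for full effect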); settings: NIH 3T3 cell viability, qHTS; activity change, negative = cytotoxicity: at 92.2 µM (top of the series)
Method in brief: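 AC50 values reflect concentration-dependent loss of intracellular ATP in NIH 3T3 cells after 40 hr treatment in complete culture medium, quantified by luciferase-based luminescence.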

[14] = Cell Viability - HUV-EC-C (AID 542; active = well fitted curve in the direction sought with a large enough effect; an effect the other way counts as inactive or inconclusive; note: nearly all actives have a fitted effect of over 35% in size; note: potency is the fitted concentration of half-maximal effect); settings: HUV-EC-C endothelial cell viability, qHTS; series mostly up to 92.2 µM
Method in brief: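 Decrease in cellular ATP, quantified by luciferase luminescence, reflects toxicity in normal human vascular endothelial HUV-EC-C cells given compound for 40 hr in complete culture medium. Values are AC50s from concentration-response curves.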

[15] = Cell Viability - H-4-II-E (AID 543; active = well fitted curve in the direction sought with a large enough effect; an effect the other way counts as inactive or inconclusive; note: nearly all actives have a fitted effect of over 35% in size; note: potency is the fitted concentration of half-maximal effect); settings: H-4-II-E rat hepatoma viability; series mostly up to 92.2 µM
Method in brief: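 Here, cytotoxicity is measured in the rat hepatoma line H-4-II-E as loss of intracellular ATP after 40 hr compound treatment, detected by luciferase luminescence.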

[16] = Cell Viability - SH-SY5Y (AID 544; active = well fitted curve in the direction sought with a large enough effect; an effect the other way counts as inactive or inconclusive; note: nearly all actives have a fitted effect of over 55% in size; note: potency is the fitted concentration of half-maximal effect;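 for viability change, negative = cytotoxic: 0% = DMSO alone and -100% = 100 µM tamoxifen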); settings: SH-SY5Y neuroblastoma cell viability; viability change, negative = cytotoxic: at 92.2 µM (top of the series)
Method in brief: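 Cytotoxicity is scored as a concentration-dependent fall in intracellular ATP in human SH-SY5Y cells treated 40 hr in complete culture medium. Potency is expressed as AC50 from a Hill equation fit.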

[17] = Cell Viability - Renal Proximal Tubule (AID 545; active = well fitted curve in the direction sought with a large enough effect; an effect the other way counts as inactive or inconclusive; note: nearly all actives have a fitted effect of over 40% in size; note: potency is the fitted concentration of half-maximal effect;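 for activity change, negative = cytotoxicity: 0% = DMSO only and -100% = 100 µM tamoxifen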); settings: renal proximal tubule cells viability, primary cells of rat origin; activity change, negative = cytotoxicity: at 91.7 µM (top of the series)
Method in brief: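 In this qHTS format, normal rat kidney-derived proximal tubule cells in complete culture medium receive compound titrations, then sit 40 hours at 37 °C before luciferase-based ATP quantitation; potency is reported as AC50 from concentration-response curves.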

[18] = target: Cytochrome P450 1A2 (Homo sapiens) (UniProt P05177); experiment: p450-cyp1a2 (AID 410; calls by dose curve; note: potency is the fitted concentration of half-maximal effect;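 for activity change, negative = inhibition: -100% = full effect of reference inhibitor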); settings: recombinant CYP1A2, luciferin-ME demethylation, luminescence; series mostly up to 25.6 µM
Method in brief: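 Inhibition was calculated relative to 57 uM furafylline (full inhibition). The reaction used human CYP1A2 at 20nM with Luciferin-ME at its Km, 100uM, driven by an NADPH-regenerating system for 60 min at room temperature.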

[19] = NFAT Signaling Pathway (AID 444); settings: Jurkat NFAT-bla M1, carbachol, beta-lactamase ratio, 5 h; at 17.2 µM (top of the series);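 note: carbachol stimulus at about its EC50 of 1 µM final; % is set by controls: 0 for no effect and ±100 for the full control effect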
Method in brief: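 Read-out: CCF4 FRET ratio (460 nm/530 nm) after 1 h RT dye loading, used for %activity and AC50 from titration series. Cells: Jurkat NFAT-β-lactamase/M1 line, treated with compound plus 1 uM carbachol for 5 h, 37 °C.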

Glucocorticoid receptor (Homo sapiens), sequence (P04150 whole entry, looked up, the tested form may be a part): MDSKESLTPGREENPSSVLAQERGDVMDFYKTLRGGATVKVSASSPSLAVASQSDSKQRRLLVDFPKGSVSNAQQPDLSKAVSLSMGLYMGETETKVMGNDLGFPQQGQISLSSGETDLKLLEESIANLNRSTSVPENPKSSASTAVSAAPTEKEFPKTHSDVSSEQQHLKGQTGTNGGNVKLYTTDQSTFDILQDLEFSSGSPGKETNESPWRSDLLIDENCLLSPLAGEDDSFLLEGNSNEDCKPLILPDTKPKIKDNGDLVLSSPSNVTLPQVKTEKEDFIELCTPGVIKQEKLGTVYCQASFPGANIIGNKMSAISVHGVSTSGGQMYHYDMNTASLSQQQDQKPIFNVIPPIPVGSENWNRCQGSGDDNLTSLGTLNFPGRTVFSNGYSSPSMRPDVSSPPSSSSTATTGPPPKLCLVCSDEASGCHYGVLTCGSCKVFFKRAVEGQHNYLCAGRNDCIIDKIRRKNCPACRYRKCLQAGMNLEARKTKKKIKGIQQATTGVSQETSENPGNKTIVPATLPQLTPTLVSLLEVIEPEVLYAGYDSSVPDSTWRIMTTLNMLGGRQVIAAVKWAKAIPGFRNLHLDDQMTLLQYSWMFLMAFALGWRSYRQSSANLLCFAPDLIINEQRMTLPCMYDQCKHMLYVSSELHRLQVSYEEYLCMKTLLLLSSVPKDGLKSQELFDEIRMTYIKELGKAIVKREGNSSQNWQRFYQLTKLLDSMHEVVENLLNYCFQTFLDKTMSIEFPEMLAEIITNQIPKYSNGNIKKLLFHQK
Cytochrome P450 1A2 (Homo sapiens), sequence (P05177 whole entry, looked up): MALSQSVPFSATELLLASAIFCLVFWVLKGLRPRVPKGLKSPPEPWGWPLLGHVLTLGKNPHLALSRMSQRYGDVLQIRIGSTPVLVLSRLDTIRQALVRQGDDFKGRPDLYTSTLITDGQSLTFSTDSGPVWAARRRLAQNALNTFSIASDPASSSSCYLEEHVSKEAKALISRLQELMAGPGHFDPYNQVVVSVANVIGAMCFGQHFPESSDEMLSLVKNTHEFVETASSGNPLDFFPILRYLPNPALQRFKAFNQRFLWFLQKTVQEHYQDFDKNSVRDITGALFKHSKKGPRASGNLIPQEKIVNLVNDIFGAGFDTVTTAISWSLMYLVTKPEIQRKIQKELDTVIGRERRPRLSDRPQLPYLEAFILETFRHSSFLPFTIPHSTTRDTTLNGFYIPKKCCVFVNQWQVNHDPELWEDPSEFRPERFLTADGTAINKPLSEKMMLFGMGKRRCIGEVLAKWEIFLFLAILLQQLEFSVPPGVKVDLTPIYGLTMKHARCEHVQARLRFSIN

COc1ccc(CCN2CCC(Nc3nc4ccccc4n3Cc3ccc(F)cc3)CC2)cc1
inactive: activity change, negative = inhibition [1] -6.26% and 6.64% | activity, negative = inhibition ([2]; at 17.2 µM (top of the series)) -11% and -15.4% | Potency [3] > 20.6 µM | Potency [4] > 20.6 µM | outcome [5]

O=c1ccc2ccccc2o1
inactive: Potency [6] > 92 µM | Potency [7] > 92 µM | Potency [8] > 92 µM | Potency [9] > 92 µM | Potency [10] > 92 µM | Potency [11] > 92 µM | outcome [5] | Potency [12] | Potency [13] | Potency [14] | Potency [15] | Potency [16] | activity change, negative = cytotoxicity [17] -6.1%

CN(C)CCCOc1nn(Cc2ccccc2)c2ccccc12
inactive: activity change, negative = inhibition [1] 10.8% | activity, negative = inhibition ([2]; at 17.2 µM (top of the series)) -8.78% | Potency [3] > 20.6 µM | Potency [4] > 20.6 µM | outcome [5]

NC(=NCCCCCCN=C(N)/N=C(\N)Nc1ccc(Cl)cc1)/N=C(\N)Nc1ccc(Cl)cc1
active: Potency [18] 15.8 µM | Potency [7] 42.1 µM | Potency [8] 45.6 µM | Potency [9] 39.6 µM | Potency [10] 50 µM | Potency [11] 46.5 µM | Potency [12] 31.6 µM | Potency [13] 31.6 µM | Potency [14] 39.8 µM | Potency [15] 31.6 µM | activity change, negative = cytotoxicity [17] -102%
inactive: activity, negative = inhibition ([2]; at 17.2 µM (top of the series)) -5.46% | Potency [3] > 20.6 µM | Potency [4] > 20.6 µM | outcome [5]

COC1=CC(=O)C[C@@H](C)[C@]12Oc1c(Cl)c(OC)cc(OC)c1C2=O
active: Potency [15] 25.1 µM | Potency [16] 25.1 µM
inactive: Potency [6] > 92 µM | Potency [8] > 92 µM | Potency [9] > 92 µM | Potency [10] > 92 µM | outcome [5] | Potency [12] | Potency [13] | Potency [14]

C/C=C(/C(=C/C)c1ccc(O)cc1)c1ccc(O)cc1
inactive: activity, negative = inhibition ([2]; at 17.2 µM (top of the series)) -10.4% | Potency [3] > 20.6 µM

CC(C)N=C(N)/N=C(\N)Nc1ccc(Cl)cc1
inactive: activity change, negative = inhibition [1] -0.245% | activity change, negative = inhibition [19] -11% | activity, negative = inhibition ([2]; at 17.2 µM (top of the series)) -2.15% | Potency [3] > 20.6 µM | Potency [4] > 20.6 µM | outcome [5]

COc1cccc2c1C(=O)c1c(O)c3c(c(O)c1C2=O)C[C@@](O)(C(=O)CO)C[C@@H]3O[C@H]1C[C@H](N)[C@H](O)[C@H](C)O1
active: Potency [6] 0.177 µM | Potency [7] 0.0218 µM | Potency [8] 0.0255 µM | Potency [11] 0.0168 µM | Potency [12] 0.398 µM | Potency [13] 0.0794 µM | Potency [15] 25.1 µM | Potency [16] 0.0126 µM | Potency [17] 15.8 µM
inactive: Potency [9] > 92 µM | Potency [3] > 20.6 µM | outcome [5]

CN1[C@@H]2CC[C@H]1CC(OC(=O)c1c[nH]c3ccccc13)C2 (stereo not given in full)
inactive: Potency [18] | activity, negative = inhibition ([2]; at 38 µM (top of the series)) -14.5% | outcome [5]

C[C@@H](CN(C)C)CN1c2ccccc2Sc2ccccc21
active: activity change, negative = inhibition [1] 82.2% [activator]
inactive: activity, negative = inhibition ([2]; at 17.2 µM (top of the series)) -7.27% | Potency [3] > 20.6 µM | Potency [4] > 20.6 µM | outcome [5]

CCCCCCCCCCCCCCCC[N+](C)(C)CCN(Cc1ccc(OC)cc1)c1ncccn1
inactive: activity change, negative = inhibition [1] 21.6% | activity change, negative = inhibition [19] 8.86% | activity, negative = inhibition ([2]; at 17.2 µM (top of the series)) 11.5% | Potency [3] > 20.6 µM | Potency [4] > 20.6 µM | outcome [5]

c1ccc(-c2ccc(C(c3ccccc3)n3ccnc3)cc2)cc1 (stereo not given)
inactive: activity, negative = inhibition ([2]; at 17.2 µM (top of the series)) -24.4% | Potency [3] > 20.6 µM

CCCCOc1ccc(OCCCN2CCOCC2)cc1
inactive: activity change, negative = inhibition [1] 5.36% and -1.05% | activity, negative = inhibition ([2]; at 17.2 µM (top of the series)) -0.87% and 12.1% | outcome [5]

O=C(O)CCCCC(=O)O
inactive: Potency [6] > 92 µM | Potency [7] > 92 µM | Potency [8] > 92 µM | Potency [9] > 92 µM | Potency [10] > 92 µM | Potency [11] > 92 µM | outcome [5] | Potency [12] | Potency [13] | Potency [14] | Potency [15] | Potency [16] | activity change, negative = cytotoxicity [17] 1.76%

CCCCC(=O)O[C@]1(C(=O)CO)CC[C@H]2[C@@H]3CCC4=CC(=O)CC[C@]4(C)[C@H]3[C@@H](O)C[C@@]21C
active: Potency [3] 0.000459 µM
inactive: activity change, negative = inhibition [1] 5.88% | activity, negative = inhibition ([2]; at 17.2 µM (top of the series)) -12.8%

CCCCCCc1ccc(O)cc1O
inactive: Potency [6] > 92 µM | Potency [7] > 92 µM | Potency [8] > 92 µM | Potency [9] > 92 µM | Potency [10] > 92 µM | Potency [11] > 92 µM | outcome [5] | Potency [14] | Potency [15] | Potency [16] | activity change, negative = cytotoxicity [17] -9.26%

Oc1c(I)cc(I)c2cccnc12
inactive: Potency [3] > 20.6 µM
